The text below walks through data of PubChem BioAssay (EPA / NIEHS).

Molecules are shown by their SMILES. Records with an inconclusive call do not appear. The source made the active and inactive calls. How the source made its calls, unless noted: active means hit-call score of the fitted dose curve at least 0.9, where 1 is the maximum; inactive means score below 0.9.

In general, AC50 refers to the midpoint of the concentration-response curve, whichever way the signal moves.

The nature of experiment [1]: ATG_PPRE_CIS: Attagene CIS-FACTORIAL HepG2 Assay for human Peroxisome Proliferator-activated Response Element (PPRE) (AID 2282958). Conditions: HepG2 PPRE cis-element reporter, Attagene transcription factor profiling; actives raise or lower the signal. Put shortly: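 HepG2 cells transiently transfected with multiplexed cis-element reporter units measure endogenous transcription factor activity. After 24 h compound exposure, reporter mRNA is quantified by RT-PCR, 6-FAM labeling, HpaI digestion and capillary electrophoresis; bidirectional fits are made against DMSO baseline.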

Experiment [2] in a line: ATG_RORE_CIS: Attagene CIS-FACTORIAL HepG2 Assay for human RAR-related Orphan Receptor Element (RORE) (AID 2282959). Conditions: HepG2 Attagene cis-factorial RORE reporter, mRNA; actives raise or lower the signal. Put shortly:
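HepG2 cells transiently transfected with multiple cis-element reporter transcription units, exposed to chemical for 24 h. Reporter mRNA quantified by RT-PCR, 6-FAM primer-extension labeling, HpaI digestion and capillary electrophoresis; bidirectional fit versus DMSO baseline.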

Experiment [3] is described as follows: ATG_Sox_CIS: Attagene CIS-FACTORIAL HepG2 Assay for human SRY-box transcription factor (SOX) (AID 2282960). Conditions: HepG2 Attagene cis-factorial SOX reporter, mRNA; actives raise or lower the signal. The method, boiled down:
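HepG2 cells transiently transfected with cis-element-driven multiple reporter transcription units, dosed 24 h; reporter mRNA measured by RT-PCR, FAM labelling, HpaI digestion and capillary electrophoresis. Bidirectional fit versus DMSO baseline.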

Experiment [4] concerns the target Transcription factor Sp1 (Homo sapiens) (UniProt P08047). The experiment can be described thus: ATG_Sp1_CIS: Attagene CIS-FACTORIAL HepG2 Assay for human Specificity Protein 1 (Sp1) (AID 2282961). Conditions: HepG2 Sp1 cis-reporter transcription, actives raise or lower the signal. The method, boiled down:
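HepG2 cells transiently transfected with multiple reporter transcription units driven by cis-regulatory elements; Sp1-responsive reporter mRNA measured 24 h after dosing by RT-PCR and capillary electrophoresis fluorescence, fitted bidirectionally against DMSO baseline.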

The nature of experiment [5]: ATG_SREBP_CIS: Attagene CIS-FACTORIAL HepG2 Assay for human Sterol Regulatory Element Binding (SREBP) (AID 2282962). Conditions: HepG2 Attagene cis-factorial SREBP reporter, mRNA; actives raise or lower the signal. Put shortly:
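mRNA induction of transfected cis-promoter reporters in HepG2 cells, 24 h post-dose. Detection: RT-PCR with 6-FAM-labelled products, HpaI digest, capillary electrophoresis. DMSO served as negative control and baseline.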

Experiment [6] has as its target Signal transducer and activator of transcription 3 (Homo sapiens) (UniProt P40763). The experiment can be described thus: ATG_STAT3_CIS: Attagene CIS-FACTORIAL HepG2 Assay for human Signal Transducer and Activator of Transcription 3 (STAT3) (AID 2282963). Conditions: HepG2, Attagene cis-factorial STAT3 reporter transcription; actives raise or lower the signal. The method, boiled down: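 HepG2 cells transiently transfected with multiple cis-element-driven reporter units report endogenous transcription factor activity. After 24 h compound exposure, reporter mRNA is measured by RT-PCR, 6-FAM labelling, HpaI digestion and capillary electrophoresis. Fitted bidirectionally versus DMSO.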

A short description of experiment [7]: ATG_TA_CIS: Attagene CIS-FACTORIAL HepG2 Assay for human TA Basal Promoter (AID 2282964). Conditions: HepG2 Attagene CIS-factorial TA basal promoter reporter; actives raise or lower the signal. Put shortly: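 Background internal-marker endpoint from a 52-component HepG2 cis-reporter panel. Cells treated 24 h; reporter transcripts quantified via RT-PCR and CE fluorescence against DMSO baseline.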

Experiment [8] in a line: ATG_TCF_b_cat_CIS: Attagene CIS-FACTORIAL HepG2 Assay for human T-Cell-Factor with beta-catenin (TCF/b-cat) (AID 2282965). Conditions: HepG2 TCF/beta-catenin cis-reporter transcription, actives raise or lower the signal. The method, boiled down: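 HepG2 cells transiently transfected with cis-promoter-driven multiplexed reporter units; reporter mRNA measured 24 h after dosing by RT-PCR, FAM labelling, HpaI digestion and capillary electrophoresis. Bidirectional fitting relative to DMSO baseline.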

Experiment [9] is described as follows: ATG_TAL_CIS: Attagene CIS-FACTORIAL HepG2 Assay for human TAL Basal Promoter (AID 2282966).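 Further: background control endpoint measuring basal TAL promoter reporter mRNA not a specific factor.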 Conditions: HepG2 Attagene cis-factorial TAL promoter reporter; actives raise or lower the signal. The method, boiled down:
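HepG2 cells were transiently transfected with promoter-driven multiplexed reporter units and dosed for 24 h. Reporter mRNA was measured by RT-PCR with capillary electrophoresis fluorescence; bidirectional fits used DMSO as baseline, serving as a background control.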

Experiment [10] can be described thus: ATG_TGFb_CIS: Attagene CIS-FACTORIAL HepG2 Assay for human Transforming Growth Factor (TGF) (AID 2282967). Conditions: HepG2 Attagene CIS TGFb reporter, mRNA transcription; actives raise or lower the signal. Put shortly:
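Liver HepG2 line, cis-factorial reporter panel, 24 h dosing. Quantitation: RT-PCR products labeled with 6-FAM, cut with HpaI, resolved by capillary electrophoresis; DMSO-referenced bidirectional analysis.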

Experiment [11] can be described thus: ATG_VDRE_CIS: Attagene CIS-FACTORIAL HepG2 Assay for human Vitamin D Receptor Element (VDRE) (AID 2282968). Conditions: HepG2 VDRE cis-reporter transcription, actives raise or lower the signal. Put shortly: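 Transiently transfected HepG2 cells carrying cis-regulated reporter transcription units were exposed for 24 h. Reporter mRNA was measured by RT-PCR with fluorescent labelling and capillary electrophoresis, and fitted in both directions against DMSO.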

Experiment [12] deals with Nuclear receptor subfamily 1 group I member 3 (Homo sapiens) (UniProt Q14994). The experiment can be described thus: ATG_CAR_TRANS: Attagene TRANS-FACTORIAL HepG2 Assay for human Constitutive Androstane Receptor (CAR) (AID 2282969; active means hit-call score of the fitted dose curve at least 0.9, where 1 is the maximum;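 further: activators raise reporter mRNA above DMSO so AC50 marks induction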). Conditions: HepG2 Attagene TRANS-FACTORIAL CAR reporter. The method, boiled down: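 HepG2 cells transiently transfected with GAL4-UAS reporter units; TRANS format reads activity of exogenous chimeric NR-Gal4 protein. After 24 h dosing, reporter mRNA quantified by RT-PCR, 6-FAM labelling and capillary electrophoresis; gain of signal fitted against DMSO.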
Chain of Nuclear receptor subfamily 1 group I member 3 (Homo sapiens) (Q14994 whole entry, looked up, the tested form may be a part): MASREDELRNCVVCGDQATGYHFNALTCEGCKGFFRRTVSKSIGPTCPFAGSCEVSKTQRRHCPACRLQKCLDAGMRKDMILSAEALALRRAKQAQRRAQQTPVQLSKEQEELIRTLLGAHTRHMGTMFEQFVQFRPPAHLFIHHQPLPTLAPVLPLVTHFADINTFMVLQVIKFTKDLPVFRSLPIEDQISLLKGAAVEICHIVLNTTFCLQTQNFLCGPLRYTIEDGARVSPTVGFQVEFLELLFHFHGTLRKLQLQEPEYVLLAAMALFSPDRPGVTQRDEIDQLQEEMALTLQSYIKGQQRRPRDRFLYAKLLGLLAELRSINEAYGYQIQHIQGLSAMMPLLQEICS

The target in experiment [13] is X-box-binding protein 1 (Homo sapiens) (UniProt P17861). Nature of the experiment: ATG_Xbp1_CIS: Attagene CIS-FACTORIAL HepG2 Assay for human X-box Binding Protein 1 (XBP1) (AID 2282972). Conditions: HepG2 XBP1 cis-element reporter, Attagene multiplex; actives raise or lower the signal. The method, boiled down: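 Fluorescence-labelled cDNA fragments from reporter transcripts, separated by capillary electrophoresis, give the signal. Source: HepG2 cells transfected with promoter-driven reporter units, harvested 24 h post-dose. DMSO served as reference for bidirectional curve fitting.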
Chain of X-box-binding protein 1 (Homo sapiens) (P17861 whole entry, looked up, the tested form may be a part): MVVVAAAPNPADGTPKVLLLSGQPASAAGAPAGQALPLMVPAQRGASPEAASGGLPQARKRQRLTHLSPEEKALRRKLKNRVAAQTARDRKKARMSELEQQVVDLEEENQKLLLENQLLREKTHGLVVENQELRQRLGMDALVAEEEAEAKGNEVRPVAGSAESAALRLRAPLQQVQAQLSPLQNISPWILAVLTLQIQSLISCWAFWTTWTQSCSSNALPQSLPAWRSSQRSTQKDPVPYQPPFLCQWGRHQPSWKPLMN

Experiment [14] is described as follows: ATG_M_19_TRANS: Attagene TRANS-FACTORIAL HepG2 Assay for M19 Transcription Factor (Internal Marker) (AID 2282974; active means hit-call score of the fitted dose curve at least 0.9, where 1 is the maximum). Conditions: HepG2 Attagene TRANS-FACTORIAL M19 internal marker reporter. The method, boiled down:
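HepG2 cells transiently transfected with multiple GAL4-UAS reporter transcription units were exposed to chemicals for 24 h. Reporter mRNA was read by RT-PCR, 6-FAM primer extension, HpaI digestion and capillary electrophoresis; gain of signal fitted relative to DMSO.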

The target in experiment [15] is Estrogen receptor (Homo sapiens) (UniProt P03372). Nature of the experiment: ATG_ERa_TRANS: Attagene TRANS-FACTORIAL HepG2 Assay for human Estrogen Receptor alpha (ERa) (AID 2282970; active means hit-call score of the fitted dose curve at least 0.9, where 1 is the maximum). Conditions: HepG2 Attagene TRANS ERa GAL4 reporter, mRNA. Put shortly:
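HepG2 cells transiently transfected with multiplexed GAL4-UAS reporter units; ERa activity read via exogenous chimeric NR-Gal4 protein. After 24 hour compound exposure, reporter mRNA measured by RT-PCR with 6-FAM labelling and capillary electrophoresis; gain-of-signal fitted relative to DMSO.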

Experiment [16] can be described thus: ATG_GAL4_TRANS: Attagene TRANS-FACTORIAL HepG2 Assay for GAL4 (Internal Marker) (AID 2282976; active means hit-call score of the fitted dose curve at least 0.9, where 1 is the maximum). Conditions: HepG2 Attagene TRANS GAL4 internal marker reporter. Put shortly: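 HepG2 cells transiently transfected with multiplexed GAL4-UAS reporter constructs were dosed for 24 h. Reporter mRNA was measured by RT-PCR, 6-FAM primer extension, HpaI digestion and capillary electrophoresis, and gain of signal was fitted relative to DMSO.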

Experiment [17] has as its target Steroid hormone receptor ERR1 (Homo sapiens) (UniProt P11474). The experiment can be described thus: ATG_ERRa_TRANS: Attagene TRANS-FACTORIAL HepG2 Assay for human Estrogen-Related Receptor alpha (ERRa) (AID 2282971; active means hit-call score of the fitted dose curve at least 0.9, where 1 is the maximum). Conditions: HepG2 Attagene TRANS reporter, ERRa transactivation. The method, boiled down: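 HepG2 cells transiently transfected with multiplexed GAL4-UAS reporter units reading chimeric ERRa-Gal4 activity; 24 h compound exposure. Reporter mRNA measured by RT-PCR, 6-FAM labelling, HpaI digest and capillary electrophoresis; gain of signal fitted versus DMSO baseline.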

In experiment [18] the target is Estrogen-related receptor gamma (Homo sapiens) (UniProt P62508). Nature of the experiment: ATG_ERRg_TRANS: Attagene TRANS-FACTORIAL HepG2 Assay for human Estrogen-Related Receptor gamma (ERRg) (AID 2282977; active means hit-call score of the fitted dose curve at least 0.9, where 1 is the maximum;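 further: hits increase reporter signal over DMSO so potencies reflect activators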). Conditions: HepG2 Attagene TRANS reporter, ERRg transactivation. Put shortly:
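HepG2 cells transiently transfected with multiplexed GAL4-UAS reporter units driven by chimeric NR-Gal4 proteins; 24 h exposure. Reporter mRNA quantified by RT-PCR, fluorescent labelling, HpaI digestion and capillary electrophoresis; gain of signal vs DMSO.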

Experiment [19] concerns the target Glucocorticoid receptor (Homo sapiens) (UniProt P04150). The experiment can be described thus: ATG_GR_TRANS: Attagene TRANS-FACTORIAL HepG2 Assay for human Glucocorticoid Receptor (GR) (AID 2282978; active means hit-call score of the fitted dose curve at least 0.9, where 1 is the maximum;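 further: activators score as hits since higher reporter transcript over DMSO is fitted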). Conditions: HepG2 Attagene TRANS GR reporter, mRNA transcription. Put shortly: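 HepG2 cells transiently transfected with multiplexed reporter units in which chimeric NR-GAL4 proteins drive GAL4-UAS reporters; 24 h compound exposure. Reporter mRNA measured by RT-PCR, 6-FAM labelling, HpaI digestion and capillary electrophoresis; gain-of-signal fitted versus DMSO.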

Chain of Signal transducer and activator of transcription 3 (Homo sapiens) (P40763 whole entry, looked up): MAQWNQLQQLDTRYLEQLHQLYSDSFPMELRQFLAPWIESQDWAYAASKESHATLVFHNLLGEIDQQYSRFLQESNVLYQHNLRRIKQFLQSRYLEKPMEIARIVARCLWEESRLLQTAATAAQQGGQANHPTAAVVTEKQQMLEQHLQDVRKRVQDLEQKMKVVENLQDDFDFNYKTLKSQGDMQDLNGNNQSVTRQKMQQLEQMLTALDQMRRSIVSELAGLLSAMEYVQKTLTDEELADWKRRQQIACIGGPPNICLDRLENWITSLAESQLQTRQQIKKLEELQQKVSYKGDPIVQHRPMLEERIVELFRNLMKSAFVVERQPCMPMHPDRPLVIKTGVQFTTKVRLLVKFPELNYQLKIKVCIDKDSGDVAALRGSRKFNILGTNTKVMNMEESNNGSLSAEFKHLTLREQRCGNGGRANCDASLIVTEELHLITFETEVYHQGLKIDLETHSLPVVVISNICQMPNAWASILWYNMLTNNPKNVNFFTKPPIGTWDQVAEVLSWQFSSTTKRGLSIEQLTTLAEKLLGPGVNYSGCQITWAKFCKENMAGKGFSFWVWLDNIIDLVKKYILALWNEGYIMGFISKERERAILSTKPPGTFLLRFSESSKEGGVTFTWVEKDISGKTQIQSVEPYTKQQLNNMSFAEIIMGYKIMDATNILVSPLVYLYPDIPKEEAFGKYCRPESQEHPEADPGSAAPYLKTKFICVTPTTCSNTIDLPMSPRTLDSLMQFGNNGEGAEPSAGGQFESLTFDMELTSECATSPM
Chain of Transcription factor Sp1 (Homo sapiens) (P08047 whole entry, looked up): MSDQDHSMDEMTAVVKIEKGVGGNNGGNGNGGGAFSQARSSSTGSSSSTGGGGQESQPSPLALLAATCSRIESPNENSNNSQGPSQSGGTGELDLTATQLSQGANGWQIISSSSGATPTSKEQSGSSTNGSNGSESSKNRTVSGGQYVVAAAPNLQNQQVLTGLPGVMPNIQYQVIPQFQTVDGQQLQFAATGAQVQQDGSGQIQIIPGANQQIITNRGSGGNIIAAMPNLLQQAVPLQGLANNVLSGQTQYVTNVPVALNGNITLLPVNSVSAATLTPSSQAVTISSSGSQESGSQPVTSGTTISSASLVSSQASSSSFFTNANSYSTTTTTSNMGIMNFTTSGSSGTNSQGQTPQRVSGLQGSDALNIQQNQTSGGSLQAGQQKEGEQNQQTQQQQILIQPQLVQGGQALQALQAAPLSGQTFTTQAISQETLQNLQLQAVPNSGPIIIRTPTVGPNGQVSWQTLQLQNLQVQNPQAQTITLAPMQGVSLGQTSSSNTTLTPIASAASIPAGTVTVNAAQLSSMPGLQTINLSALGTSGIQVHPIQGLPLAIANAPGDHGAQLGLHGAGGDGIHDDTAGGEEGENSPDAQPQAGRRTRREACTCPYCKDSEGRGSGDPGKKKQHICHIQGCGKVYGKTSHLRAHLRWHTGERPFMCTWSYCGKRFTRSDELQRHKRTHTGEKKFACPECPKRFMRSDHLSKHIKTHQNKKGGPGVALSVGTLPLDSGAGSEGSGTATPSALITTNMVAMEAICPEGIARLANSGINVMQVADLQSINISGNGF
Chain of Steroid hormone receptor ERR1 (Homo sapiens) (P11474 whole entry, looked up, the tested form may be a part): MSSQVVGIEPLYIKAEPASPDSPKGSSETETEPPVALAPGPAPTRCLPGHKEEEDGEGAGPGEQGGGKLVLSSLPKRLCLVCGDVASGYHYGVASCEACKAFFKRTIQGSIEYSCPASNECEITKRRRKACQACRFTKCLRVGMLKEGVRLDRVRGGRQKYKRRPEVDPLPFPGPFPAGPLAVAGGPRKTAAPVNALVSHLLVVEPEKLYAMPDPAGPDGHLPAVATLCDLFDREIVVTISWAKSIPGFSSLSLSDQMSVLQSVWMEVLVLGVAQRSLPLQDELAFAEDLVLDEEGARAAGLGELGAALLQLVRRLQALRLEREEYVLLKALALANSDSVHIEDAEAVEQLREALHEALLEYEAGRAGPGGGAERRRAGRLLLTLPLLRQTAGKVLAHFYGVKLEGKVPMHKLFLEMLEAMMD
Chain of Estrogen receptor (Homo sapiens) (P03372 whole entry, looked up, the tested form may be a part): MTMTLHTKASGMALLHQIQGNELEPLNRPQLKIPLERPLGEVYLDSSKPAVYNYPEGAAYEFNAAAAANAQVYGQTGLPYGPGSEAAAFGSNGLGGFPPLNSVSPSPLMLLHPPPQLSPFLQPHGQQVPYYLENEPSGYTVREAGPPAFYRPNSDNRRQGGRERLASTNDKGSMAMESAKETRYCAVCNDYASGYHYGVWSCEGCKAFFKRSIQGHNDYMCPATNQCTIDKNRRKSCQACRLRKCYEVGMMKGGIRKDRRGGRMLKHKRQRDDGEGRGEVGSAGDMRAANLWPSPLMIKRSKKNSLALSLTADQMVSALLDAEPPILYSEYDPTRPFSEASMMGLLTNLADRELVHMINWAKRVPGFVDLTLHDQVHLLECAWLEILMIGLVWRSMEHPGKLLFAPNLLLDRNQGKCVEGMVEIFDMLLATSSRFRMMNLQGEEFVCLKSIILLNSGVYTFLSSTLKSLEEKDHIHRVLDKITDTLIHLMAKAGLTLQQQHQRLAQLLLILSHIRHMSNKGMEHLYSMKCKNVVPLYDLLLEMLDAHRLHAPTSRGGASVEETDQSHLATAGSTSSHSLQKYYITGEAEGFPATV
Chain of Estrogen-related receptor gamma (Homo sapiens) (P62508 whole entry, looked up, the tested form may be a part): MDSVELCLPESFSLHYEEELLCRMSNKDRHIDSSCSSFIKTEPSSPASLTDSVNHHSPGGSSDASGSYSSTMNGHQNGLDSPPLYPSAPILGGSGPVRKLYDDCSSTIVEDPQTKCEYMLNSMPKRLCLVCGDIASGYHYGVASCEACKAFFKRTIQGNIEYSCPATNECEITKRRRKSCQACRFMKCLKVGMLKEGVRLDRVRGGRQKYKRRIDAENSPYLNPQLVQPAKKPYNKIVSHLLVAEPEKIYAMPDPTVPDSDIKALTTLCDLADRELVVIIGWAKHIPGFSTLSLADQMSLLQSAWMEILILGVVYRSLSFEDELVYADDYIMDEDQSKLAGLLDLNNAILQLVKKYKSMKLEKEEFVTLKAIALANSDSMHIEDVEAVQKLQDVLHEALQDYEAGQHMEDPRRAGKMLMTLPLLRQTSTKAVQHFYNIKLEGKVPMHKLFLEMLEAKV
Chain of Glucocorticoid receptor (Homo sapiens) (P04150 whole entry, looked up, the tested form may be a part): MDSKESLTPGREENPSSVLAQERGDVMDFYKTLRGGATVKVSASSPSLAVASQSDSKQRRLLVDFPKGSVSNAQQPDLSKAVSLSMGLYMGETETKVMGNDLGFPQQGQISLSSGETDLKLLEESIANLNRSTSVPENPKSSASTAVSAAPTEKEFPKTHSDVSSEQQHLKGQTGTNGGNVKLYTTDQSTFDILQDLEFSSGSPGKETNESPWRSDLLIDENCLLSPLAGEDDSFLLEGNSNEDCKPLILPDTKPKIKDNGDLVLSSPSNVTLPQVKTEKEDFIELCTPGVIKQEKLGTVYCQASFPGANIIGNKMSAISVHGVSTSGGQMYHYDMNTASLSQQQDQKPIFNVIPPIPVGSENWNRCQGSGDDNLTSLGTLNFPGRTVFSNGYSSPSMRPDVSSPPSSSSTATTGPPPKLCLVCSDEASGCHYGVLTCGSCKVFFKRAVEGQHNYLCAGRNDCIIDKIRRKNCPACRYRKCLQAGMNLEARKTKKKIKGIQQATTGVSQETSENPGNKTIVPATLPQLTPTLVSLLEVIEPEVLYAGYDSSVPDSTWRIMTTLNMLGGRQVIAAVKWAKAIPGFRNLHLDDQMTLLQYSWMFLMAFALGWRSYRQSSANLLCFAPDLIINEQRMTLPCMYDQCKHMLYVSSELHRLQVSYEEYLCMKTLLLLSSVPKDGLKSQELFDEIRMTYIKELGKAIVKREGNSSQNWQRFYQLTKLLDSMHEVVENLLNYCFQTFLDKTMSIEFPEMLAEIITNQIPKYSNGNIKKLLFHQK

Take `CN(CCCC(=O)c1cccnc1)N=O`: the compound was called inactive in [1], in experiment [2], in experiment [3], in experiment [4], in experiment [5] and in [6]. Moreover, the result in [7], in experiment [8], in [9], in [10], in [11] and in experiment [12] was inactive. Further, the result in experiment [13] and in experiment [14] was inactive.

For `CCc1ccccc1N`, the result in experiment [1], in experiment [2], in experiment [3], in experiment [4], in experiment [5] and in [6] was inactive. Also, the compound was called inactive in experiment [7], in experiment [8], in experiment [9], in [10], in experiment [11] and in experiment [12]. The outcome in experiment [15], in experiment [13], in [14] and in experiment [16] was inactive.

Regarding `CCOP(=S)(OCC)SCSP(=S)(OCC)OCC`, the compound was called inactive in experiment [1], in experiment [2], in experiment [3], in experiment [4], in [5] and in [6]. Besides, the compound was called inactive in experiment [7], in [8], in experiment [9], in experiment [10], in experiment [12] and in experiment [13]. The result in experiment [14] was inactive. In addition, the AC50 in [11] is 1320 nM (active); in experiment [15] it was 3880 nM (active).

Take `O=c1[nH]c(=O)[nH]c(=O)[nH]1`: the compound was classed as inactive in experiment [1], in experiment [2], in experiment [3], in [4], in experiment [5] and in experiment [6]. Besides, the compound was called inactive in experiment [7], in [8], in experiment [9], in experiment [10], in experiment [11] and in experiment [12]. Further, the compound was called inactive in [17], in experiment [13], in [14], in experiment [16], in experiment [18] and in experiment [19].
